Measured values taken from PubChem BioAssay (NCI).
About 83,000 compounds went through this panel and 20% of them were active in at least one assay; those are over-represented in the sample as a whole.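 Assay: single dose, 48 h. Readout: percent growth (0 = no net growth; negative = cell death). Active: <10.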 Active and inactive are the calls of the source.

Columns and labels:
Test in all cases: NCI-60 one-dose screen, 48 h (100 = growth as untreated, 0 = no growth, -100 = all killed)
Details in all cases: 10 µM unless noted
NCI-H23 lung = test system: NCI-H23 lung
NCI-H226 lung = test system: NCI-H226 lung
NCI-H322M lung = test system: NCI-H322M lung
HOP-62 NSCLC = test system: HOP-62 NSCLC
NCI-H460 lung = test system: NCI-H460 lung
HOP-92 NSCLC = test system: HOP-92 NSCLC
NCI-H522 lung = test system: NCI-H522 lung
A549/ATCC NSCLC = test system: A549/ATCC NSCLC
786-0 renal = test system: 786-0 renal
COLO 205 colon = test system: COLO 205 colon
DU-145 prostate = test system: DU-145 prostate
K-562 leukemia = test system: K-562 leukemia
MALME-3M melanoma = test system: MALME-3M melanoma
MDA-MB-231 breast = test system: MDA-MB-231 breast
RXF 393 renal = test system: RXF 393 renal
SF-268 CNS = test system: SF-268 CNS
SF-295 CNS = test system: SF-295 CNS
SF-539 CNS = test system: SF-539 CNS
UACC-257 melanoma = test system: UACC-257 melanoma
M14 melanoma = test system: M14 melanoma

Measured: growth

O=C(NCCCCCCCNC(=O)OCc1ccc2c(Cl)cc(Cl)c(O)c2n1)OCc1ccc2c(Cl)cc(Cl)c(O)c2n1
inactive: NCI-H322M lung 31%
active: NCI-H23 lung -52.3% | NCI-H226 lung -50.3% | HOP-62 NSCLC -56.8% | NCI-H460 lung -31.3% | HOP-92 NSCLC -75% | NCI-H522 lung -55.6% | A549/ATCC NSCLC -68.7% | 786-0 renal -62.7% | COLO 205 colon -75.9% | DU-145 prostate -87.3% | K-562 leukemia 2.04% | MALME-3M melanoma -87.4% | MDA-MB-231 breast -72% | RXF 393 renal -90.1% | SF-268 CNS -58.8% | SF-295 CNS 1.17% | SF-539 CNS -96.6% | UACC-257 melanoma -41.6% | M14 melanoma -76.4%

Cc1ccc2c(n1)C(=O)C(Cl)=C(Nc1ccc(N3CCN(C)CC3)cc1)C2=O
inactive: NCI-H23 lung 16.7% | NCI-H226 lung 105% | NCI-H322M lung 97.3% | HOP-62 NSCLC 63.7% | NCI-H460 lung 97.2% | A549/ATCC NSCLC 97.6% | 786-0 renal 52.2% | COLO 205 colon 82.5% | RXF 393 renal 62.8% | SF-268 CNS 77.7% | SF-295 CNS 99.4% | UACC-257 melanoma 57.2% | M14 melanoma 73.8%
active: HOP-92 NSCLC -86.3% | NCI-H522 lung -63.8% | DU-145 prostate -18.7% | K-562 leukemia -12.3% | MALME-3M melanoma -75.5% | MDA-MB-231 breast -62.8% | SF-539 CNS -24.5%

O=C1COCCN1c1ccc(NCc2cn(Cc3ccccc3)c3ccccc23)cc1
active: NCI-H226 lung -40.1%
inactive: NCI-H23 lung 93.7% | NCI-H322M lung 86.1% | HOP-62 NSCLC 90.7% | NCI-H460 lung 31.9% | HOP-92 NSCLC 69.5% | NCI-H522 lung 94.1% | A549/ATCC NSCLC 81.4% | 786-0 renal 95.3% | COLO 205 colon 28.8% | DU-145 prostate 102% | K-562 leukemia 57.3% | MALME-3M melanoma 95.9% | MDA-MB-231 breast 86.7% | RXF 393 renal 46.8% | SF-268 CNS 91.9% | SF-295 CNS 61.7% | SF-539 CNS 91.8% | UACC-257 melanoma 75.4% | M14 melanoma 90.2%

CC1(C)CC[C@]23CC[C@]4(C)[C@H](CC[C@@H]5[C@@]6(C)C/C(=C/c7ccncc7)C(=O)C(C)(C)[C@@H]6CC[C@]54C)[C@H]2[C@H]1OC3=O
active: SF-539 CNS 6.84% [100 µM]
inactive: NCI-H23 lung 61.4% [100 µM] | NCI-H226 lung 77.4% [100 µM] | NCI-H322M lung 96.5% [100 µM] | HOP-62 NSCLC 10.2% [100 µM] | NCI-H460 lung 51% [100 µM] | HOP-92 NSCLC 16.8% [100 µM] | NCI-H522 lung 50.9% [100 µM] | A549/ATCC NSCLC 70.1% [100 µM] | 786-0 renal 31% [100 µM] | COLO 205 colon 90.5% [100 µM] | DU-145 prostate 80.5% [100 µM] | K-562 leukemia 50.7% [100 µM] | MALME-3M melanoma 67.6% [100 µM] | MDA-MB-231 breast 37.5% [100 µM] | RXF 393 renal 43.6% [100 µM] | SF-268 CNS 42.7% [100 µM] | SF-295 CNS 25.1% [100 µM] | UACC-257 melanoma 84.5% [100 µM] | M14 melanoma 79.3% [100 µM]
